Results from PubChem BioAssay (EPA / NIEHS).
Where a structure was tested more than once in an assay, its records may differ in their call. Calls of active or inactive are those of the source. How the source made its calls: active means hit-call score of the fitted dose curve at least 0.9, where 1 is the maximum; inactive means score below 0.9.

Test: APR_HepG2_MitoMembPot_24hr: Apredica 24-hour HepG2 Assay for Mitochondrial Membrane Potential (AID 2282911)
Conditions: imaging, actives raise or lower the signal
Description: APR_HepG2_24hr is a cell-based, multiplexed-readout assay that uses HepG2, a human liver cell line, with measurements taken at 24 hours after chemical dosing in a 384-well plate.APR_HepG2_MitoMembPot_24hr is one of 10 assay component(s) measured or calculated from the APR_HepG2_24hr assay. It is designed to make measurements of dye binding, a form of membrane potential reporter, as detected with fluorescence intensity signals by HCS Fluorescent Imaging technology.Data from the assay component APR_HepG2_MitoMembPot_24hr was analyzed into 1 assay endpoint. This assay endpoint, APR_HepG2_MitoMembPot_24hr, was analyzed with bidirectional fitting relative to DMSO as the negative control and baseline of activity. Using a type of membrane potential reporter, gain or loss-of-signal activity can be used to understand changes in the signaling. Furthermore, this assay endpoint can be referred to as a primary readout, because this assay has produced multiple assay endpoints where this one serves a signaling function. To generalize the intended target to other relatable targets, this assay endpoint is annotated to the cell morphology intended target family, where the subfamily is organelle conformation.
Cells were treated with dimethyl sulfoxide (DMSO) as a solvent control at a final concentration of 0.5% v/v or with compounds in DMSO with a resulting final DMSO concentration of 0.5% v/v. Compound treatment was done at concentrations of 0.39, 0.78, 1.56, 3.12, 6.24, 12.5, 25, 50, 100, and 200 uM in duplicate on each plate. Cells were treated with compounds for 1, 24, or 72 hr. Carbonyl […] m-chloro-phenylhydrazone (CCCP) and taxol were used as positive controls for mitochondrial function and cytoskeletal stability, respectively; DMSO served as the negative control for this experiment. Cells were fixed by the direct addition of 50 uL formaldehyde in Hank's Balanced Salt Solution (HBSS) to a final concentration of 3.7%. After incubation in the fixation medium for 30 min at room temperature (293-298 K), cells were rinsed twice with HBSS and treated with cell permeabilization buffer (16 uL of 0.5% Triton X-100) for 10 min at room temperature (293-298 K) before labeling. For mitochondrial membrane potential and mitochondrial measurements, pre-fixed cells were incubated with 50 uL of MitoTracker Red CMXRos (Invitrogen) at a concentration of 250 nM for 30 min before fixation. In the remaining cases, post-fixed cells were labeled by incubation with a multiplexed mixture of primary antibodies in HBSS for 60 min at room temperature (293-298 K) to detect immunoreactivity of c-Jun (1:500), phospho-histone H3 (1:100), phospho-histone H2A.x (1:200), p53 (1:400), alpha-tubulin (1:200) and Hoechst 33342 (2 ug/mL). Cells were labeled for multiplexed imaging on two separate plates: a) Hoechst 33342, MitoTracker Red, phospho-histone H3, and alpha-tubulin, and b) Hoechst 33342, phospho-histone H2A.x, and c-Jun. A final rinse with HBSS (50 uL) was performed before analysis. The primary and secondary antibodies for the proteins were phospho-histone H3 (rabbit anti-phospho-histone H3 and FITC-donkey anti-rabbit IgG), phospho-histone H2A.x (mouse anti-phospho-histone H2A.x and FITC-donkey anti-mouse IgG), c-Jun (rabbit anti-phospho-c-Jun and Cy3-donkey anti-rabbit IgG), p53 (sheep anti-p53 and Cy5-donkey anti-sheep IgG), alpha-tubulin (mouse anti-alpha-tubulin and Cy5-donkey anti-mouse IgG). These antibodies are available as the CellCiphr HepG2 assay kit (Millipore).Digital images of each well were captured using a Cellomics ArrayScan VTI (Thermo Scientific Cellomics) (0.8 NA objective, 0.63x optical coupler, and XF-93 filter set) at 20x magnification. The images were acquired using the autofocus feature of the ArrayScan instrument, which entails the following steps. First, the camera focuses on channel 1 (Hoechst 33342), where nuclei are identified. Second, a Z offset of 1 um is used for capturing mitochondria (MitoTracker Red). […]

SMILES	AC50	outcome
O=c1[nH]c(=O)[nH]c(=O)[nH]1	61.3 µM (active)	–
CC(C)(C)CC(C)(C)c1ccc(O)cc1	25.3 µM (active)	–
C[C@]12CCC(=O)C[C@@H]1CC[C@@H]1[C@@H]2CC[C@]2(C)[C@@H](O)CC[C@@H]12	–	inactive
O=C(O)C(F)(F)C(F)(F)C(F)(F)C(F)(F)C(F)(F)C(F)(F)C(F)(F)C(F)(F)C(F)(F)C(F)(F)F	–	inactive
Cn1sc(Cl)cc1=O	–	inactive
ClC1(Cl)C2(Cl)C3(Cl)C4(Cl)C(Cl)(Cl)C5(Cl)C3(Cl)C1(Cl)C5(Cl)C24Cl (stereo not given)	–	inactive
O=C(O)C(F)(F)C(F)(F)C(F)(F)C(F)(F)C(F)(F)C(F)(F)F	–	inactive
O=C1C2(Cl)C3(Cl)C4(Cl)C(Cl)(Cl)C5(Cl)C3(Cl)C1(Cl)C5(Cl)C24Cl (stereo not given)	–	inactive
NC(=O)O	0.205 µM (active)	–
O=C(Nc1ccc2[nH]ccc2c1)c1cc2cc(F)ccc2n1Cc1cccc(F)c1	2.08 µM (active)	–
C=CC(=O)OCCCCCC(C)C	–	inactive
COc1cc(-c2ccc(N)c(OC)c2)ccc1N	12.7 µM (active)	inactive
CN(C)N=O	–	inactive
CC(=O)[O][Hg][c]1ccccc1	–	inactive
O=C(O)C(Cl)(Cl)Cl	101 µM (active)	inactive
CCCCCCCCc1ccc(O)cc1	–	inactive
CCC(=O)C(CC(C)N(C)C)(c1ccccc1)c1ccccc1 (stereo not given)	–	inactive
ClCC(Cl)CCl	–	inactive
Oc1cccc2cccnc12	–	inactive
CCN1CCC2(CC1)COc1cc3c(cc12)N(C(=O)c1ccc(-c2ccc(-c4nnc(C)o4)cc2C)cc1)CC3	–	inactive
CC(C)(C)c1cc(O)ccc1O	114 µM (active)	–
CC(C)(OO)c1ccccc1	96.2 µM (active)	–
C[C@@H]1C[C@@H]([C@H](O)CC2CC(=O)NC(=O)C2)C(=O)[C@@H](C)C1	–	inactive
Cc1ccccc1N	–	inactive
CCC(C)(C)c1ccc(O)c(C(C)(C)CC)c1	29.7 µM (active)	–
C=C(C)C(=O)[O][Sn]([CH2]CCC)([CH2]CCC)[CH2]CCC	–	inactive
CC(C)(c1ccccc1)c1ccc(O)c(C(C)(C)c2ccccc2)c1	29.4 µM (active)	–
CC12CC1(C)C(=O)N(c1cc(Cl)cc(Cl)c1)C2=O (stereo not given)	–	inactive
